The results in this text go back to PubChem BioAssay (Tox21).

A number with no mark means an inactive call. Results filed as inconclusive are left out. Active and inactive are the calls of the source. Unless noted, the call rests on the fitted dose curve; in most records, active means well fitted curve in the direction sought with a large enough effect in the repeat runs; inconclusive means weak or mixed curves; inactive means no such curve, though single readings can be large; an effect the other way counts as inactive or inconclusive.

Test [1] can be described thus: qHTS assay to test for compound auto fluorescence at 460 nm (blue) in HEK293 cell free culture (AID 720681). Particulars: cell-free medium, autofluorescence 405/460 nm (blue); series mostly up to 91.3 µM. The essentials: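 Test compounds were pinned into cell-free culture medium (DMEM with 10% FBS) and fluorescence was read directly at Ex/Em 405/460 nm. Signals were expressed as fluorescence equivalents of triamterene, with DMSO vehicle as control.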
A general note: In qHTS, concentration-response curves come from the screen itself.

Test [2] in a line: qHTS assay to test for compound auto fluorescence at 535 nm (green) in HEK293 cell free culture (AID 720682). Particulars: cell-free medium, green autofluorescence 485/535 nm, hits give high values; series mostly up to 91.3 µM. The procedure, abridged: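 Green-label autofluorescence (485 nm excitation, 535 nm emission) measured on compound added to cell-free culture medium (DMEM, 10% FBS). Output is expressed relative to fluorescein.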

A short description of test [3]: qHTS assay to test for compound auto fluorescence at 590 nm (red) in HEK293 cell free culture (AID 720683). Particulars: cell-free medium autofluorescence, Ex540/Em590 red; series mostly up to 91.3 µM. The essentials: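 Tox21 10K library compounds were pinned into cell-free DMEM with 10% FBS and fluorescence was read at excitation 540 nm. Activity is expressed as Rose Bengal sodium equivalency.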

Test [4] is described as follows: qHTS assay to test for compound auto fluorescence at 590 nm (red) in HepG2 cell free culture (AID 720684). Particulars: cell-free medium autofluorescence, red 540/590 nm; series mostly up to 91.3 µM. The procedure, abridged:
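Ex 540 / Em 590 nm read of compound in cell-free MEM (10% FBS). Rose Bengal sodium reference.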

A short description of test [5]: qHTS assay to test for compound auto fluorescence at 460 nm (blue) in HepG2 cell free culture (AID 720685). The conditions noted are these: Cell-free culture medium, blue autofluorescence 405/460 nm; series mostly up to 91.3 µM. The procedure, abridged:
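Cell-free plates of MEM plus 10% FBS received 23 nL compound or DMSO vehicle; blue-channel (405/460 nm) intensity scored against triamterene as reference fluorophore.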

Test [6] can be described thus: qHTS assay to test for compound auto fluorescence at 535 nm (green) in HepG2 cell free culture (AID 720686). The conditions noted are these: Cell-free medium, green autofluorescence 485/535 nm; series mostly up to 91.3 µM.
Test [7] can be described thus: qHTS assay to test for compound auto fluorescence at 460 nm (blue) in HepG2 cells (AID 720687). The conditions noted are these: autofluorescence 405/460 nm, 1 h; series mostly up to 91.3 µM. The essentials:
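Cells (2,000/well in MEM with 10% FBS) attached overnight at 37 C, then were exposed to compound or DMSO for 1 hr at 37 C, 5% CO2. Fluorescence read at Ex/Em 405/460 nm, expressed as triamterene-equivalent signal.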

For test [8], the target named is Glucocorticoid receptor (Homo sapiens) (UniProt P04150). The experiment in a line: qHTS assay to identify small molecule agonists of the glucocorticoid receptor (GR) signaling pathway (AID 720691; active means well fitted activation curve with a large enough effect in the signal ratio in the repeat runs, not every such curve was filed as active; the % refers to the signal ratio; further: potency means the concentration at half of the fitted maximal effect). Particulars: GR-bla HeLa, beta-lactamase reporter ratio, 18 h; series mostly up to 62.4 µM. The essentials:
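HeLa GR-bla reporter line; cells pre-incubated 4 h, compound in DMSO 18 h at 37 C; LiveBLAzer B/G FRET substrate 2 h RT; fluorescence intensity read-out.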

Test [9] shares this target. Nature of the test: qHTS assay to identify small molecule antagonists of the glucocorticoid receptor (GR) signaling pathway (AID 720692; active means well fitted inhibition curve with a large enough effect in the signal ratio in the repeat runs, not every such curve was filed as active; the % refers to the signal ratio). The conditions noted are these: GR-bla HeLa, beta-lactamase FRET ratio, dexamethasone-stimulated, 18 h; series mostly up to 58.5 µM. The essentials:
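Read-out: beta-lactamase FRET substrate fluorescence, 2 h at room temperature, in HeLa cells stably carrying a GRE-driven bla reporter. Compounds were co-incubated with 5 nM dexamethasone agonist (final) for 18 h at 37 C.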

Test [10] is described as follows: qHTS assay to identify small molecule antagonists of the glucocorticoid receptor (GR) signaling pathway - cell viability counter screen (AID 720693). Further: nearly all actives have a fitted effect of over 55% in size. Particulars: GR-bla HeLa viability, CellTiter-Glo luminescence, 18 h, with 5 nM dexamethasone present; series mostly up to 58.5 µM.
A short description of test [11]: qHTS assay for identifying genotoxic compounds that show differential cytotoxicity against isogenic chicken DT40 cell lines with known DNA damage response pathways - wild type cell line (AID 743012). Further: nearly all actives have a fitted effect of over 60% in size. Further: potency means the concentration at half of the fitted maximal effect. Particulars: DT40 wild type chicken cells viability, CellTiter-Glo, 40 h; series mostly up to 68.4 µM. The essentials:
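CellTiter-Glo luminescence readout of viability in wild type DT40 cells after 40 h compound exposure at 37 C/5% CO2; 300 cells/well; reagent incubated 30 min at room temperature before reading.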

Test [12] can be described thus: qHTS assay for identifying genotoxic compounds that show differential cytotoxicity against isogenic chicken DT40 cell lines with known DNA damage response pathways - Rev3 mutant cell line (AID 743014). Further: nearly all actives have a fitted effect of over 55% in size. Further: potency means the concentration at half of the fitted maximal effect. The conditions noted are these: chicken DT40 Rev3-/- viability, CellTiter-Glo, 40 h; series mostly up to 68.4 µM.
The nature of test [13]: qHTS assay for identifying genotoxic compounds that show differential cytotoxicity against isogenic chicken DT40 cell lines with known DNA damage response pathways - Rad54/Ku70 mutant cell line (AID 743015). Further: nearly all actives have a fitted effect of over 60% in size. Further: potency means the concentration at half of the fitted maximal effect. The conditions noted are these: DT40 Rad54/Ku70 mutant viability, CellTiter-Glo, 40 h; series mostly up to 66.8 µM.
Test [14] is described as follows: qHTS assay to identify small molecule antagonists of the androgen receptor (AR) signaling pathway - cell viability counter screen (AID 743033; further: nearly all actives have a fitted effect of over 45% in size). Particulars: AR-bla HEK293 viability, CellTiter-Glo luminescence, 16 h; series mostly up to 58.5 µM.
Test [15] can be described thus: qHTS assay to identify small molecule antagonists of the androgen receptor (AR) signaling pathway using the MDA cell line - cell viability counter screen (AID 743041; further: nearly all actives have a fitted effect of over 45% in size). The conditions noted are these: MDA-kb2 viability, CellTiter-Fluor, 16 h, cells co-treated with R1881 androgen agonist; series mostly up to 70.3 µM. The essentials: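 In this qHTS counter assay, fluorescence intensity after CellTiter-Fluor addition indicated viability of MDA-kb2 AR-luc cells given compounds and R1881 for 16 h at 37C.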
On the % scale 0 is the no-effect control and ±100 the full control effect.

Chain of Glucocorticoid receptor (Homo sapiens) (P04150 whole entry, looked up): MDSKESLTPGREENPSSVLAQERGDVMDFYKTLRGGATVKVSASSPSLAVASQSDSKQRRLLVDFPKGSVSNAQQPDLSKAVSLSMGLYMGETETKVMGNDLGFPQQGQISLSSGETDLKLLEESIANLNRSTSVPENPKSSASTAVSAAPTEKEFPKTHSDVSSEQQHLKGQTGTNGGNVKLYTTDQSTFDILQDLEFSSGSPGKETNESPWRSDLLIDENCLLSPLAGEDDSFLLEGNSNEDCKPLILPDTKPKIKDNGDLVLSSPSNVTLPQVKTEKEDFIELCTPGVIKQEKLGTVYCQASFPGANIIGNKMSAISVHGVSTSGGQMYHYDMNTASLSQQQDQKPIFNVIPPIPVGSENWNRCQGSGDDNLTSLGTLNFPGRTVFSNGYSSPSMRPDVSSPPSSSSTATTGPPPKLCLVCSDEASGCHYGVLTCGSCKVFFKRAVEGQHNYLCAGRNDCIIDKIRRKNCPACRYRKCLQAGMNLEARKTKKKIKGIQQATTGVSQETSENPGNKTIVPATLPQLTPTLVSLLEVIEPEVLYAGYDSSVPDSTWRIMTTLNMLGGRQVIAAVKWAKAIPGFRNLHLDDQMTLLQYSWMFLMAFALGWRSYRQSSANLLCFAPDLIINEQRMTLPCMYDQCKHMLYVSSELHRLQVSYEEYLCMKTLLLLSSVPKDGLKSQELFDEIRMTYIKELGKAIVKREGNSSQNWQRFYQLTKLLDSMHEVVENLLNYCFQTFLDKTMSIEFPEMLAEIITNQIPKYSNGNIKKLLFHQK

Take `O=C(/C=C/c1ccc(O)c(O)c1)O[C@@H]1C[C@](O)(C(=O)O)C[C@@H](O)[C@H]1O`: the Potency result in test [1], in test [5], in [7], in test [8], in test [9] and in [10] was “inactive” in each case. Moreover, the Potency entry in test [11], in [12], in test [13], in [14] and in test [15] was “inactive” each time. Moreover, the result in test [2], in [3], in [4] and in [6] was inactive.

For `CCCCc1cc2ccccc2c(OCCN(C)C)n1`, the fluorescence, % of fluorescent control in test [1] is -0.0502% [at 18.6 µM]; in test [3], 0.0019% [at 18.6 µM]; in [5], -0.0015% [at 18.6 µM]; in test [7] it was -0.0043% [at 18.6 µM]. In addition, the activity change in test [2] is -0.13% [at 18.6 µM]. Besides, the fluorescence, % of Rose Bengal in test [4] is 0.586% [at 18.6 µM]. Besides, in test [6], the fluorescence, % of fluorescein control was 0.0394% [at 18.6 µM]. Besides, the results for the Potency in test [8], in [11] and in test [12] were 1.02 µM (active), 6.39 µM (active) and 9.02 µM (active), respectively. Also, the Potency entry in test [10] and in test [15] was “inactive” in each case.

Take `CC[C@H](C)[C@H](N)C(=O)O`: the Potency entry in [1], in test [5], in test [7], in test [8], in test [10] and in test [11] was “inactive” each time. Moreover, the Potency entry in test [13], in test [14] and in test [15] was “inactive” throughout. The compound was classed as inactive in test [2], in [3], in [4] and in test [6].

In the case of `CC(=O)c1c(C)c([N+](=O)[O-])c(C(C)(C)C)c([N+](=O)[O-])c1C`, the Potency result in [1], in test [5], in test [7], in test [8], in test [9] and in test [10] was “inactive” throughout. Moreover, the Potency entry in test [11], in [12], in test [13] and in test [15] was “inactive” in each case. In addition, the outcome in [2], in [3], in [4] and in test [6] was inactive.

In the case of `CN(C(=O)CCCOc1ccc2[nH]c(=O)ccc2c1)C1CCCCC1`, the Potency result in test [1], in test [5], in test [7], in [8], in test [9] and in [10] was “inactive” in each case. The Potency result in test [12] and in test [15] was “inactive” throughout. Moreover, the call in [2], in test [3], in test [4] and in test [6] was inactive.

Turning to `CCOC(=O)C1=NN(c2ccccc2)C(=O)C1`, the compound was called inactive in test [2], in [3], in test [4] and in test [6]. Moreover, the Potency entry in test [5], in test [7], in test [8], in [10], in [11] and in test [14] was “inactive” each time. For the same compound, in test [15], the Potency entry was “inactive”.

Consider `CCN(CC)CCc1nc(-c2ccccc2)no1`, for which the fluorescence, % of fluorescent control was -0.0186% [at 18.6 µM] in test [1], -0.0001% [at 18.6 µM] in [3], -0.0109% [at 18.6 µM] in test [5] and -0.0362% [at 18.6 µM] in test [7]. The activity change in [2] is 0.0186% [at 18.6 µM]. Moreover, the fluorescence, % of Rose Bengal in [4] is 0.0837% [at 18.6 µM]. Besides, in [6], the fluorescence, % of fluorescein control was -0.0688% [at 18.6 µM]. Besides, the Potency result in test [8], in [9], in test [10], in test [11], in test [13] and in test [14] was “inactive” each time. Further, the Potency entry in test [15] is “inactive”.

For the compound `OCCC1CCCCN1` (stereo not given), the Potency entry in test [1], in test [5], in test [7], in test [8], in [10] and in test [12] was “inactive” in each case. Also, the Potency entry in test [14] and in test [15] was “inactive” in each case. Also, the result in test [2], in test [3], in test [4] and in [6] was inactive.

Consider `CCCCOc1cc(C(=O)OCCN(CC)CC)ccc1N`, for which the fluorescence, % of fluorescent control in test [1] is -0.116% [at 18.6 µM]; in test [3] it was -0.0563% [at 18.6 µM]; in test [5], 0.0523% [at 18.6 µM]; in test [7], -0.135% [at 18.6 µM]. In addition, the activity change in test [2] is -0.0782% [at 18.6 µM]. For the same compound, the fluorescence, % of Rose Bengal in test [4] was 0.59% [at 18.6 µM]. For the same compound, the fluorescence, % of fluorescein control in test [6] was 0.0068% [at 18.6 µM]. The Potency result in test [8], in test [9], in [10], in test [14] and in test [15] was “inactive” in each case. For the same compound, the Potency in test [11] was 10.1 µM (active); in test [12], 2.54 µM (active); in [13] it was 8.04 µM (active).

Turning to `CCCC(=O)OCC`, the Potency entry in test [1], in [5], in test [7], in [8], in test [9] and in test [10] was “inactive” throughout. In test [15], the Potency result was “inactive”. Moreover, the compound was classed as inactive in [3], in test [4] and in test [6]. In addition, the Potency in test [13] is 68.6 µM (active).

For the compound `O=C(O)C1CCC(C(=O)O)CC1` (stereo not given), the Potency result in test [1], in test [5], in test [7], in [8], in test [9] and in test [10] was “inactive” each time. The compound was called inactive in test [3], in test [4] and in test [6]. For the same compound, the Potency was 60.9 µM (active) in [12] and 68.4 µM (active) in test [13].
